# Laboratory results published in the supplement of paper PMC4466140.
# Legend:
# Assay in all cases: SPOT peptide array binding signal intensity (averaged, normalized) (arbitrary units (background-subtracted, floor 0; scale differs between SH3 domains)); higher = stronger binding of the SH3 domain to the peptide
# [1] = target: AgAbp1
# Summary of the method: (§1)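 Peptides were synthetic 15-mers on cellulose membranes, with every cysteine replaced by serine. They were incubated overnight at 4°C with GST-SH3 domains from four yeast species at 10 μg/ml in TBS-based blocking buffer. Binding signal, the replicate-averaged normalized and background-subtracted spot intensity, is in arbitrary units that differ between domains.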
# [2] = target: AgBbc1
# Summary of the method: as §1
# [3] = target: AgBem1-D1
# Summary of the method: as §1
# [4] = target: AgBzz1-D1
# Summary of the method: as §1
# [5] = target: AgBzz1-D2
# Summary of the method: as §1
# [6] = target: AgCyk3
# Summary of the method: as §1
# [7] = target: AgFus1
# Summary of the method: as §1
# [8] = target: AgHof1
# Summary of the method: as §1
# [9] = target: AgHse1
# Summary of the method: as §1
# [10] = target: AgLsb1
# Summary of the method: as §1
# [11] = target: AgLsb4
# Summary of the method: as §1
# [12] = target: AgMyo5
# Summary of the method: as §1
# [13] = target: AgNbp2
# Summary of the method: as §1
# [14] = target: AgRvs167
# Summary of the method: as §1
# [15] = target: AgSho1
# Summary of the method: as §1
# [16] = target: AgSla1-D1-D2
# Summary of the method: as §1
# [17] = target: AgSla1-D3
# Summary of the method: as §1
# [18] = target: CaAbp1-D1
# Summary of the method: as §1
# [19] = target: CaAbp1-D2
# Summary of the method: as §1
# [20] = target: CaBbc1
# Summary of the method: as §1
# [21] = target: CaBem1-D1
# Summary of the method: as §1
# [22] = target: CaBzz1-D1
# Summary of the method: as §1
# [23] = target: CaBzz1-D2
# Summary of the method: as §1
# [24] = target: CaCyk3
# Summary of the method: as §1
# [25] = target: CaFus1
# Summary of the method: as §1
# [26] = target: CaHof1
# Summary of the method: as §1
# [27] = target: CaHse1
# Summary of the method: as §1
# [28] = target: CaLsb1
# Summary of the method: as §1
# [29] = target: CaLsb4
# Summary of the method: as §1
# [30] = target: CaMyo5
# Summary of the method: as §1
# [31] = target: CaNbp2
# Summary of the method: as §1
# [32] = target: CaRvs167
# Summary of the method: as §1
# [33] = target: CaRvs167-3
# Summary of the method: as §1
# [34] = target: CaSho1
# Summary of the method: as §1
# [35] = target: CaSla1-D1-D2
# Summary of the method: as §1
# [36] = target: CaSla1-D3
# Summary of the method: as §1
# [37] = target: ScAbp1
# Summary of the method: as §1
# [38] = target: ScBbc1
# Summary of the method: as §1
# [39] = target: ScBem1-D1
# Summary of the method: as §1
# [40] = target: ScBzz1-D1
# Summary of the method: as §1
# [41] = target: ScBzz1-D2
# Summary of the method: as §1
# [42] = target: ScCyk3
# Summary of the method: as §1
# [43] = target: ScFus1
# Summary of the method: as §1
# [44] = target: ScHof1
# Summary of the method: as §1
# [45] = target: ScHse1
# Summary of the method: as §1
# [46] = target: ScLsb1
# Summary of the method: as §1
# [47] = target: ScLsb2
# Summary of the method: as §1
# [48] = target: ScLsb3
# Summary of the method: as §1
# [49] = target: ScLsb4
# Summary of the method: as §1
# [50] = target: ScMyo3
# Summary of the method: as §1
# [51] = target: ScMyo5
# Summary of the method: as §1
# [52] = target: ScNbp2
# Summary of the method: as §1
# [53] = target: ScPex13
# Summary of the method: as §1
# [54] = target: ScRvs167
# Summary of the method: as §1
# [55] = target: ScSho1
# Summary of the method: as §1
# [56] = target: ScSla1-D1-D2
# Summary of the method: as §1
# [57] = target: ScSla1-D3
# Summary of the method: as §1
# [58] = target: SpAbp1-D1
# Summary of the method: as §1
# [59] = target: SpBbc1
# Summary of the method: as §1
# [60] = target: SpBzz1-D1
# Summary of the method: as §1
binder,measurement,setting,value
AAHKTKPSIPPKKVE,SPOT peptide array binding signal intensity,[1],1520
same,SPOT peptide array binding signal intensity,[2],≤ 0
same,SPOT peptide array binding signal intensity,[3],≤ 0
same,SPOT peptide array binding signal intensity,[4],57.5
same,SPOT peptide array binding signal intensity,[5],5.5
same,SPOT peptide array binding signal intensity,[6],≤ 0
same,SPOT peptide array binding signal intensity,[7],≤ 0
same,SPOT peptide array binding signal intensity,[8],20
same,SPOT peptide array binding signal intensity,[9],≤ 0
same,SPOT peptide array binding signal intensity,[10],≤ 0
same,SPOT peptide array binding signal intensity,[11],≤ 0
same,SPOT peptide array binding signal intensity,[12],3.75
same,SPOT peptide array binding signal intensity,[13],≤ 0
same,SPOT peptide array binding signal intensity,[14],1
same,SPOT peptide array binding signal intensity,[15],8
same,SPOT peptide array binding signal intensity,[16],≤ 0
same,SPOT peptide array binding signal intensity,[17],3.25
same,SPOT peptide array binding signal intensity,[18],2440
same,SPOT peptide array binding signal intensity,[19],6290
same,SPOT peptide array binding signal intensity,[20],42
same,SPOT peptide array binding signal intensity,[21],≤ 0
same,SPOT peptide array binding signal intensity,[22],257
same,SPOT peptide array binding signal intensity,[23],243
same,SPOT peptide array binding signal intensity,[24],≤ 0
same,SPOT peptide array binding signal intensity,[25],≤ 0
same,SPOT peptide array binding signal intensity,[26],1.5
same,SPOT peptide array binding signal intensity,[27],13.2
same,SPOT peptide array binding signal intensity,[28],≤ 0
same,SPOT peptide array binding signal intensity,[29],≤ 0
same,SPOT peptide array binding signal intensity,[30],1
same,SPOT peptide array binding signal intensity,[31],≤ 0
same,SPOT peptide array binding signal intensity,[32],1.67
same,SPOT peptide array binding signal intensity,[33],≤ 0
same,SPOT peptide array binding signal intensity,[34],≤ 0
same,SPOT peptide array binding signal intensity,[35],282
same,SPOT peptide array binding signal intensity,[36],3.25
same,SPOT peptide array binding signal intensity,[37],907
same,SPOT peptide array binding signal intensity,[38],≤ 0
same,SPOT peptide array binding signal intensity,[39],≤ 0
same,SPOT peptide array binding signal intensity,[40],3.5
same,SPOT peptide array binding signal intensity,[41],1.5
same,SPOT peptide array binding signal intensity,[42],≤ 0
same,SPOT peptide array binding signal intensity,[43],≤ 0
same,SPOT peptide array binding signal intensity,[44],0.5
same,SPOT peptide array binding signal intensity,[45],≤ 0
same,SPOT peptide array binding signal intensity,[46],0.25
same,SPOT peptide array binding signal intensity,[47],0.5
same,SPOT peptide array binding signal intensity,[48],144
same,SPOT peptide array binding signal intensity,[49],13.5
same,SPOT peptide array binding signal intensity,[50],8.5
same,SPOT peptide array binding signal intensity,[51],2
same,SPOT peptide array binding signal intensity,[52],≤ 0
same,SPOT peptide array binding signal intensity,[53],7
same,SPOT peptide array binding signal intensity,[54],3.17
same,SPOT peptide array binding signal intensity,[55],6
same,SPOT peptide array binding signal intensity,[56],≤ 0
same,SPOT peptide array binding signal intensity,[57],2.5
same,SPOT peptide array binding signal intensity,[58],282
same,SPOT peptide array binding signal intensity,[59],≤ 0
same,SPOT peptide array binding signal intensity,[60],311
